Bfl-1 A1 inh – inhibitors of the anti-apoptotic protein A1, read as caspase activation. MEF A1-2A-BIM cells, Caspase-Glo 3/7 luminescence, 3 h; percent of clofoctol response, vehicle zero. caspase activation, % (no concentration beside the values). 330,000 compounds, 0.066% hits. AID 2462;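 active means over half of replicate activation scores above 10%, or exactly half above 10 with the replicate mean above 10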
NLRP3 yeast inh – inhibitors of NALP3 inflammasome in yeast | Yeast reconstituted NLRP3/ASC/caspase-1, beta-gal luminescence, 24 h | inhibition, % at 10 µM | 330,000 compounds, 0.39% hits;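 active means inhibition of 50% or more; inactive means inhibition below 50%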;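 further: plate controls were induced DMSO wells for no effect and uninduced yeast grown without galactose for full effect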
NALP1 yeast inh – inhibitors of NALP1 inflammasome in yeast; S. cerevisiae NALP1/ASC/caspase-1 growth, X-gal OD620, 72 h; inhibition, % at 10 µM; 280,000 compounds, 0.61% hits; in the data active means inhibition mostly above about 24%, no sharp cut-off; inactive means mostly below about 32%
CHT allo act – allosterically activates the human high affinity choline transporter | Q9GZV3 | CHT-expressing cells, membrane potential dye, choline EC20; active compounds read high; LV-AA mutant CHT in HEK293 cells | B-score at 10 µM | 310,000 compounds, 0.49% hits;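 active means initial fluorescence not abnormally high and integrated response B-score, plate-corrected, over 3 SD above library mean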
Target sequence (Q9GZV3 whole entry, looked up): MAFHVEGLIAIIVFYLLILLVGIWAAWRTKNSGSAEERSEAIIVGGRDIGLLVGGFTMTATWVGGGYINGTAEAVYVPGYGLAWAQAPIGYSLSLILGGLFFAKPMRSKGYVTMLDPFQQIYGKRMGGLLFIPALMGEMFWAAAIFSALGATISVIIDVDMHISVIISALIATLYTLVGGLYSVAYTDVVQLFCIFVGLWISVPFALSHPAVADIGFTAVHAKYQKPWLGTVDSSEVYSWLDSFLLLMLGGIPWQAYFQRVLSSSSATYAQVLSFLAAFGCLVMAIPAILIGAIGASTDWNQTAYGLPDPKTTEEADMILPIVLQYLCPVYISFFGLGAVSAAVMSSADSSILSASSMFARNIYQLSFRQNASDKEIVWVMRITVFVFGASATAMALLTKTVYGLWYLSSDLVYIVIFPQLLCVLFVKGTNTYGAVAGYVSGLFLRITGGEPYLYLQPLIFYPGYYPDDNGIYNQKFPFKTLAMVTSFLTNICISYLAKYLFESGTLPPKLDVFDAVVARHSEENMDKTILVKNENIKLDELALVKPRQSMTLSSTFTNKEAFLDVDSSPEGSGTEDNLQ
Mot1-301 SUMO – blocks SUMOylation pathway, rescuing yeast Mot1-301 growth | S. cerevisiae Mot1-301 growth rescue, ATP luminescence, 38.5C; percent above DMSO median, 100 means doubled | growth rescue, % at 18.8 µM | 320,000 compounds, 1% hits | AID 2716;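 active means every valid replicate shows activation above 250% relative to neutral control wells; inactive means the rest, any valid replicate at or below 250%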;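 further: OY570 slx delta 5 strain wells were the positive control but not used for scaling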
CHT inh – inhibits the human high affinity choline transporter; 310,000 compounds, 0.86% hits; CHT-expressing cells, membrane potential dye, choline response; active compounds read low; B-score at 10 µM; Q9GZV3;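 active means B-score over 3 SD under the library average, and starting fluorescence ratio not unusually high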;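 further: choline stimulus applied at its EC90 after an EC20 pre-addition; B-score computed on integrated fluorescence ratio after choline addition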
CHT activ conf – human CHT activation, confirmatory screen; shares compounds with CHT allo act; CHT-expressing cells, membrane potential dye fluorescence (FDSS); % of choline EC20–EC90 response window; HEK293 expressing CHT LV-AA mutant; choline added at its EC20; activation, % at 10 µM; 2,500 compounds, 91% hits; AID 504833;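 active means primary screen active, with duplicate mean activation above negative control mean plus 3 SD, cut at about 11% in these data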
HEK293 MP dye – counter-screen for CHT activators: effect in parental HEK293 cells | membrane potential dye fluorescence (FDSS); measured after EC20 choline addition | AID 623908 | 2,500 compounds, 62% hits | shares compounds with CHT allo act | ratio readout change at 10 µM, hits read low;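 active means duplicate-averaged ratio beyond 3 SD from buffer wells, up or down, though filed actives are nearly all decreases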
* hit, by the source's call; i = inactive; . = no result given. Only some compounds are listed: those with a hit (about 3% of all), similar ones and a draw of the others.

SMILES | Bfl-1 A1 inh | NLRP3 yeast inh | NALP1 yeast inh | CHT allo act | Mot1-301 SUMO | CHT inh | CHT activ conf | HEK293 MP dye
CCOC(=O)CC1(C)NC(=O)c2c(C)sc(C(=O)OCC)c2N1 (configuration not stated) | -1 | -3 | 3 | i | 12 | i | . | .
CN(Cc1cccc2ccccc12)C(=O)c1cc(COc2c(F)cccc2F)on1 | 0 | 8 | 12 | i | 0 | i | 40* | i
O=C1c2ccccc2N2C(=O)c3ccccc3C2N1Cc1ccccc1 (configuration not stated) | 0 | -1 | . | i | -4 | i | 26* | i
Cc1[nH]c2ccccc2c1C(=O)C(=O)NCc1ccncc1 | 0 | . | . | i | -1 | i | . | .
Cc1cc(/C=N/NC(N)=O)c(C)n1-c1ccc(F)cc1 | -1 | 7 | -2 | 14* | -4 | i | 23* | i
CC(C)NC(=O)C1COc2ccccc2O1 (configuration not stated) | 0 | -6 | -14 | i | -5 | i | . | .
Cc1ccc(S(=O)(=O)N2[C@@H](c3ccccc3F)C(C(=O)O)=CC[C@H]2c2cccs2)cc1 | 1 | -1 | . | i | -10 | i | . | .
O=c1[nH]c2ccccc2n2cnnc12 | 1 | 5 | 4 | i | -12 | i | . | .
O=C(c1ccc(O)cc1)c1ccc(O)cc1O | -1 | -2 | . | i | 84 | i | . | .
Oc1ccccc1N=Nc1nc(-c2ccccc2)c(-c2ccccc2)[nH]1 | -1 | 21 | -7 | i | 120 | i | 0 | i
O=C(CN1C(=O)NC2(CCCCCCC2)C1=O)Nc1cccc(Br)c1 | 0 | 3 | . | . | 10 | . | . | .
Cc1nnc(SCc2nc3ccccc3[nH]2)s1 | 0 | 1 | -1 | i | 180 | i | . | .
CCCCOc1ccccc1C1NC(=O)NC(C)=C1C(=O)OCCOCC (configuration not stated) | 0 | -9 | 6 | i | -9 | i | . | .
CN1CCN(c2nc3c(c(=O)[nH]c(=O)n3C)n2CCCSc2nnnn2-c2ccccc2)CC1 | 1 | -2 | 2 | 6.6* | -2 | i | 47* | -49*
Cc1sc2nc3ccc(NCc4ccco4)nn3c(=O)c2c1C | -1 | 4 | 16 | 6.6* | -5 | i | 12* | -37*
O=C(COC(=O)c1ccccc1SCC(=O)N1CCCC1)NC1CCS(=O)(=O)C1 (configuration not stated) | 0 | -9 | . | i | -25 | i | . | .
Cc1cc(N2CCCC2)nc2ccccc12 | 1 | 7 | 12 | i | 40 | i | 48* | -58*
O=C(NC1CCCC1)C(c1ccsc1)N(Cc1ccco1)C(=O)Cc1cccs1 (configuration not stated) | 0 | 16 | 25 | 7.4* | -18 | i | 33* | i
Cn1c(=O)n(C)c2cc([N+](=O)[O-])c(N3CCN(CCO)CC3)cc21 | 0 | 16 | 2 | 9.3* | -12 | i | 53* | -70*
CC(=O)N1CCN(c2cc3c(cc2F)c(=O)c(C(=O)O)cn3C2CC2)CC1 | 0 | 23 | -18 | i | -12 | i | . | .
COc1ccc(/C(C)=N/NC(=S)NCCc2ccccc2)c(O)c1 | 0 | 21 | -14 | i | 16 | i | . | .
Cc1c(N(C)C)nc2ccccc2c1N | 1 | -1 | 15 | 7* | 11 | i | 53* | -58*
O=C(NC1CCC(O)CC1)c1ccc(-c2ccc(Cl)cc2)o1 (configuration not stated) | 0 | 13 | . | i | -8 | i | . | .
Cc1cc(C(=O)Nc2ccc3ccccc3c2)c(C)o1 | -7 | 38 | 14 | i | 20 | i | . | .
Cc1ccn2c(NC(=O)c3ccccc3)c(-c3ccccc3)nc2c1 | 0 | 23 | 1 | i | -4 | i | 30* | -48*
SMILES | Bfl-1 A1 inh | NLRP3 yeast inh | NALP1 yeast inh | CHT allo act | Mot1-301 SUMO | CHT inh | CHT activ conf | HEK293 MP dye
CCOC(=O)C(C)Sc1cc(CS(=O)(=O)c2ccccc2)nc(-c2ccccc2)n1 (configuration not stated) | 0 | 8 | -2 | 7.7* | 363 | i | 6 | i
Cc1cc(=O)[nH]c(SCCOc2ccc3c(c2)CCC3)n1 | -1 | 14 | 19 | i | 7 | i | . | .
Cc1cc(Nc2cccc([N+](=O)[O-])c2)c2cccc(C)c2n1 | 0 | 2 | 14 | i | 112 | i | 42* | -52*
COc1ccc(-c2nc(CN3CCC(C(=O)N4CCc5ccccc54)CC3)c(C)o2)cc1OC | -1 | -8 | -11 | i | -5 | i | 39* | -38*
Nc1ccccc1-n1c(=O)n(Cc2ccccc2F)c(=O)c2[nH]cnc21 | -1 | 14 | -6 | i | -10 | i | . | .
O=C(NCC(=O)N(CCc1ccccc1)C(C(=O)NC1CCCC1)c1cccnc1)c1ccco1 (configuration not stated) | -1 | -2 | 24 | i | -10 | i | . | .
CNc1c(NC(=O)c2ccc3c(c2)OCO3)c(=O)oc2ccccc12 | 0 | 4 | 18 | i | -15 | i | . | .
COC(=O)c1ccc(OCCN2C3=NCCN3c3ccccc32)cc1 | -1 | 22 | -10 | i | -12 | i | 17* | -40*
CCOC(=O)N1CCC(N2Cc3cccc(C(=O)NCC4CCN(CC(C)C)C4)c3C2=O)CC1 (configuration not stated) | 0 | 21 | 20 | 6.3* | -2 | i | 53* | -34*
COc1cccc(/C=N/NC(=O)c2ccc(=O)n(C)c2)c1OC | 0 | -7 | 18 | 6.3* | -11 | i | 14* | -32*
CC(C)C(=O)N1CCN(c2ccccc2NC(=O)c2ccc([N+](=O)[O-])o2)CC1 | 0 | 23 | 7 | 11* | -5 | i | 39* | i
Cc1cc(OC(C)C(=O)NCCN2CCOCC2)c2c(C)c(C)c(=O)oc2c1 (configuration not stated) | -1 | 4 | 22 | i | 11 | i | 58* | -56*

From PubChem
